Source: PubChem BioAssay (National Center for Advancing Translational Sciences (NCATS))
Compounds with a hit are over-represented: about 2.2% of the library has one in this group of screens.
IDH1 R132H inh – qHTS for Inhibitors of mutant isocitrate dehydrogenase 1 (IDH1): qHTS; Isocitrate dehydrogenase [NADP] cytoplasmic (Homo sapiens), O75874; IDH1-R132H enzyme, NADPH consumption, diaphorase/resazurin fluorescence; Potency, µM (doses to about 76.6 µM), for the others: top-dose activity change, negative = inhibition, usual class: inhibitors; hit rate 0.093% among 390,000; AID 602179, 2012; further: potency means the concentration at half of the fitted maximal effect; on the % scale 0 is the no-effect control and ±100 the full control effect; nearly all actives have a fitted effect of over 65% in size
Target sequence (O75874 whole entry R132H, stated change not applied): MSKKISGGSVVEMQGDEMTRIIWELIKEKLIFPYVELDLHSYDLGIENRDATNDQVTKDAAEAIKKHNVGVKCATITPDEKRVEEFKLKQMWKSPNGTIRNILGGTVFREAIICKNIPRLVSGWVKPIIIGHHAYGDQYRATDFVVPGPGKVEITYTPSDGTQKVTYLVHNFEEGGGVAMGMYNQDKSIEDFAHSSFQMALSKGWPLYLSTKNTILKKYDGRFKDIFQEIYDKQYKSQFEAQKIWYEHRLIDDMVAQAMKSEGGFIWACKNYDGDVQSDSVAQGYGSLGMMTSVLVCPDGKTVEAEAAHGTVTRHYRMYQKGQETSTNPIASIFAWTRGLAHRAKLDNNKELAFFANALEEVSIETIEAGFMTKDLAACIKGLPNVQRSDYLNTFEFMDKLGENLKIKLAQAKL
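IDH1-R132H (0.5 ug/mL) preincubated 30 min with compound, then NADPH (0.016 mM) and alpha-KG (2 mM) added; 80 min at RT, pH 7.5. Remaining NADPH coupled via diaphorase/resazurin to fluorescence (540/590 nm); concentration-response curves normalized to no-enzyme control.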
LDHA inh – qHTS assay for inhibitors of human lactate dehydrogenase; purified LDHA, NADH/diaphorase-resazurin fluorescence; stronger effect = lower value; activity change, % (values are at about 110 or 230 µM); AID 1347041, 2019; hit rate 0.15% among 480,000; in the data active means activity change below about -30%; inconclusive means mostly about -25% to -30%;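 further: plate controls were DMSO wells for no effect and wells without enzyme for full effect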
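Human LDH5 at 2 nM final in Tris HCl pH 7.4 with 0.06 mM NADH and 0.2 mM pyruvate, reacted 5 minutes at room temperature. Remaining NADH coupled via diaphorase/resazurin; resorufin fluorescence read at 0 and 20 minutes, normalized to enzyme-free and DMSO wells.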
HepG2 tox – qHTS for Inhibitors of TGF-b: Cytotox Counterscreen | HepG2 CAGA-GFP viability, ATP luminescence, 18 h | Potency, µM (titrated, usually from 46.1 µM), inactives show at the highest dose activity change, negative = cytotoxicity, usual class: cytotoxic | hit rate 0.76% among 410,000; further: potency means the concentration at half of the fitted maximal effect
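CellTiter-Glo luminescence gave cytotoxicity after 18 hours at 37 degrees C. The cells were HepG2 CAGA-GFP in 1% FBS DMEM, stimulated with 500 pg/mL TGF-beta after compound addition. %Activity was normalised to no-cell wells (complete cell-killing) and DMSO (no toxicity), and curves were fitted and classified.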
ATXN2 expr inh – Primary qHTS for Inhibitors of ATXN expression; HEK-293 ATXN2-luciferase reporter, luminescence, 24 h; Potency, µM (series often up to 57 µM), for inactives: at the highest dose activity change, negative = inhibition, actives largely listed as inhibitors; hit rate 0.72% among 360,000; further: potency means the concentration at half of the fitted maximal effect; on the % scale 0 is the no-effect control and ±100 the full control effect; nearly all actives have a fitted effect of over 55% in size
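ATXN2-luciferase reporter cells (luciferase flanked by upstream and downstream ATXN2 gene portions) were treated 24 h at 37 °C with compounds at up to 57 uM. SteadyGlo luminescence gave expression; GF-AFC fluorescence gave viability.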
ATXN viability – Viability Counterscreen for Primary qHTS for Inhibitors of ATXN expression; hit rate 0.49% among 400,000; S2 cells (HEK-293 line with an ATXN2-luciferase reporter) viability, CellTiter-Fluor protease fluorescence, 24 h; Potency, µM (doses to about 56.7 µM), most hits filed as cytotoxic; AID 651635, 2014; further: potency means the concentration at half of the fitted maximal effect; nearly all actives have a fitted effect of over 40% in size
TGFb SMAD3 inh – qHTS for Inhibitors of TGF-b; HepG2 CAGA-GFP TGF-b/SMAD3 reporter, GFP fluorescence, 18 h; TGF-beta stimulated, 500 pg/mL final; Potency, µM (top dose mostly 46.1 µM), for the others: at the highest dose activity, negative = inhibition, most hits filed as inhibitors; hit rate 1.2% among 410,000; further: potency means the concentration at half of the fitted maximal effect; on the % scale 0 is the no-effect control and ±100 the full control effect; nearly all actives have a fitted effect of over 65% in size
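Inhibition of TGF-beta-driven CAGA-GFP reporter expression in HEPG2 cells is measured by cellular GFP fluorescence after 18 h stimulation with 500 pg/mL recombinant TGF-beta in 1% FBS medium at 37 degrees C.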
Numbers without * were called inactive; i = inactive; u = inconclusive; x = no result given; ! = repeats disagree; [ ] = remark or other dose. Unless noted, the call rests on the fitted dose curve; in most records, active means well fitted curve in the direction sought with a large enough effect; inconclusive means small, poorly fitted or top-dose-only effect, or another doubt; inactive means no such curve, though single readings can be large; an effect the other way counts as inactive or inconclusive.

SMILES	IDH1 R132H inh	LDHA inh	HepG2 tox	ATXN2 expr inh	ATXN viability	TGFb SMAD3 inh
Cc1cc(O)c(C)c(O)c1/C=N/NC(=O)c1cccnc1	19%	0	-11%	11µM*	i	-4%
COc1ccc(OC)c(NC(=O)c2c(NCc3cccs3)sc3c2CCCC3)c1	-4%	10	-30%	x	x	16µM*
Cc1ccc(S(=O)(=O)N2CCN(C(=O)COc3ccc(Br)cc3)CC2)cc1	0%	-3	20%	-31%	u	14%
C=CCN(C(=O)CSC1=NC(=O)CN1C(C)=O)c1nc(C)c(-c2ccccc2)s1	-4%	1	-14%	2%	i	13µM*
CC(C)(C)c1ccc(C(=O)Nc2nnc(SCC(=O)NCC3CCCO3)s2)cc1 (centres undefined)	0%	0	-7%	16µM*	i	-3%
COc1ccc(S(=O)(=O)N(CC(=O)NC(C)c2ccccc2)c2ccc(C)cc2)cc1OC (centres undefined)	-2%	-1	22µM*	u	22µM*	u
CCN1CCN(CCCNC(=O)c2ccc(/C=C3/Sc4ccccc4N(Cc4ccccc4F)C3=O)cc2)CC1	-3%	-2	11µM*	u	i	u
CCCS(=O)(=O)c1ncc(Cl)c(C(=O)N(Cc2ccccc2)Cc2ccco2)n1	4%	0	4µM*	x	x	8.9µM*
CC(=O)c1cccc(NC(=O)c2cccc3c(-c4cccc(C(N)=O)c4)coc23)c1	x	-3	-5%	32µM*	u	-5%
Cc1ccc(-c2cc3c(nn2)-c2ccccc2C3=O)cc1	17%	-2	-39%	3.5µM*	i	u
C=CCn1cc(CN2CCC(C(=O)Nc3ccc(Oc4cccnc4)cc3)CC2)c(C)n1	0%	-2	1%	-4%	i	-17%
CCOC(=O)C(=Cc1ccc(Br)cc1)C(=O)OCC	-1%	-3	14µM*	u	8.9µM*	18µM*
CCNC(=O)NC(=O)CNc1ccccc1N(C)Cc1ccccc1	x	4	x	x	x	x
CCc1ccc(-n2c(C)nnc2SCc2nc(-c3ccccc3OC)no2)cc1	x	15	x	x	x	x
CC(C)COc1ccc(-c2nonc2NC(=O)c2ccc(F)cc2)cc1	-13%	-6	13%	x	x	-3%
Cc1ccc(NC(=O)c2ncn(CCCN[C@H](C)c3cccc4ccccc34)n2)cc1C	0%	-16	-103%	u	22µM*	u
CCc1ccc(N(CC)C(=O)c2sc3nc4n(c(=O)c3c2C)CCCC4)cc1	-1%	-1	-47%	x	x	u
O=C(c1ccccc1)c1ccc(OCC(O)CNCc2cccc(Cl)c2)cc1 (centres undefined)	8%	-11	11µM*	-4%	i	u
COc1ccccc1CNC(=O)COC(=O)[C@H](Cc1c[nH]c2ccccc12)NC(=O)c1cccs1	2%	-2	-25%	0%	i	u
CCc1ccccc1NC(=O)c1ccc([N+](=O)[O-])s1	-6%	-6	11µM*	u	i	11µM*
NC(CCc1ccccc1)c1csc(NC(=O)NCCc2ccccc2)n1 (centres undefined)	x	-4	-79%	-27%	i	u
Nc1nc(CCl)nc(Nc2cccc3ccccc23)n1	4%	-4	13µM*	x	u	11µM*
COc1ccc(OC)c(-c2c3cc(O)c(=O)cc-3oc3cc(O)c(O)cc23)c1	40µM*	1	-19%	u	20µM*	u
CC(C)(C)c1ccc(-c2noc(CCC(N)=O)n2)cc1	0%	0	-10%	0.32µM*	i	-12%
CCOC(=O)c1cc(-c2ccccc2)n(CCCC(=O)Nc2cccc(Cl)c2C)c1C	5%	0	-56%	x	x	11µM*
SMILES	IDH1 R132H inh	LDHA inh	HepG2 tox	ATXN2 expr inh	ATXN viability	TGFb SMAD3 inh
CC(C)c1ccc(C2NC(C(=O)O)CS2)cc1 (centres undefined)	4%	-3	15%	7%	i	18%
Cc1ccc(NC(=O)c2ncn(CCCNCCCN3CCCC3=O)n2)cc1C	4%[38.3 µM]	1	-5%	-8%	i	2%
COC(=O)c1ccc2nc(NC(=O)CCS(=O)(=O)c3ccccc3)sc2c1	10%	-2	2%	16%	i	u
CCOc1cc(/C=C/C(=O)NC(C)(C)C)ccc1OCC(C)C	x	-2	x	x	x	x
C=C(C)C(=O)Oc1ccc(N=Nc2ccc(C)cc2)ccc1=O	4%	9	-32%	u	32µM*	u
O=C(c1ccccc1)c1c[nH]cc1-c1ccccc1	3%	-9	-3%	2%	i	10%
CC(=O)c1cccc(NC(=O)c2noc3c2CCc2ccccc2-3)c1	-14%	-4	-16%	x	i	-12%
COc1cc2c3c(c1OC)C1(C=CC(=NNC(N)=O)C=C1)CC3N(C(C)=O)CC2 (centres undefined)	1%	-9	19%	x	i	15%
OC(CN1c2ccccc2Sc2ccccc21)Cn1nnc2ccccc21 (centres undefined)	-3%	-3	18µM*	-11%	u	0%
O=C1C(Cc2ccccc2)Nc2ncnc(N3CCCCC3)c2N1Cc1ccc(Br)cc1 (centres undefined)	-11%	-3	3.2µM*!	-6%	i	u
CCCCC(F)(F)[C@@]1(O)CC[C@H]2[C@H](CC(=O)[C@@H]2CCCCCCC(=O)O)O1	x	x	x	u	i	x
Cc1ccc(Cl)cc1NC(=O)N1CCC(CN2CCc3ccccc3C2)CC1	-8%	-7	2%	x	x	6%
C=CC(=O)N1C/C(=C/c2ccc(F)cc2)C(=O)/C(=C\c2ccc(F)cc2)C1	-10%	-6	20µM*	5.6µM*	7.1µM*	u
CC(=O)c1ccc(NC(=O)Cn2cnc(S(=O)(=O)N3CCCCC3)c2)cc1	17%	-12	-5%	-3%	i	0%
CN1CCN(C(=O)CCN2C(=O)/C(=C/c3cccc(Br)c3)SC2=S)CC1	9%	15	-175%	88%	u	18µM*
